Measured values taken from PubChem BioAssay (Tox21).
“And” between values parts separate entries of the source, which are not always exact repeats. Identical values can stand only once. Results filed as inconclusive are left out. A call without a number means that no potency is given here. Some structures have more than one record in an assay (separate samples or runs), and their calls can disagree. The source made the active and inactive calls. Unless noted, the call rests on the fitted dose curve; in most records, active means well fitted curve in the direction sought with a large enough effect in the repeat runs; inconclusive means weak or mixed curves; inactive means no such curve, though single readings can be large; an effect the other way counts as inactive or inconclusive.

Key:
[1] = qHTS assay to identify small molecule antagonists of the estrogen receptor alpha (ER-alpha) signaling pathway using the BG1 cell line in the presence of 0.1 nM 17-beta-estradiol - cell viability counter screen (AID 1259241); further: nearly all actives have a fitted effect of over 40% in size; further: potency means the concentration at half of the fitted maximal effect
Summary of the method: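 VM7Luc4E2 cells (endogenous full-length ER-alpha, 4xERE-luciferase), cultured 5 days in charcoal-stripped serum, exposed to compounds with 0.1 nM 17beta-estradiol (final) for 22 hr at 37C. Viability read in same wells as live-cell protease fluorescence after 30 min.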

[2] = qHTS assay to identify small molecule HDAC inhibitors (AID 1259364); further: potency means the concentration at half of the fitted maximal effect;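 further: wild-type HCT-116 cells with endogenous class I/II HDAC activity; nearly all actives have a fitted effect of over 45% in size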
Summary of the method: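 After a 2 hr compound incubation (37C, 5% CO2), HCT-116 cells seeded at 1,500/well the day before received HDAC-Glo reagent; signal read as luminescence after 30 min at room temperature.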

[3] = qHTS assay to identify small molecule HDAC inhibitors - cell viability counter screen (AID 1259365); further: nearly all actives have a fitted effect of over 50% in size; further: potency means the concentration at half of the fitted maximal effect
Summary of the method: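 Wild-type HCT-116 cells, 1,500/well, cultured overnight, then compound-treated 2 h at 37 C. Viability measured as ATP luminescence with CellTiter-Glo after 30 min at room temperature.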

[4] = qHTS assay to identify small molecule agonists of the sonic hedgehog signaling (Shh) pathway (AID 1259368; calls by dose curve;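 further: NIH/3T3-derived 3T3Gli1-Luc cells carrying a stable Gli1-driven firefly luciferase reporter; series mostly up to about 92 µM; nearly all actives have a fitted effect of over 15% in size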)
Summary of the method: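 Stable NIH/3T3 Gli1-Luc reporter clone; 24 hr cpd exposure after a 4 hr settling period; luminescence endpoint.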

[5] = qHTS assay to identify small molecule antagonists of the sonic hedgehog signaling (Shh) pathway (AID 1259369; calls by dose curve; further: nearly all actives have a fitted effect of over 45% in size; further: potency means the concentration at half of the fitted maximal effect)
Summary of the method: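 Gli1 transcriptional reporter (firefly Luc) in NIH/3T3 background, conditioned-medium activated. 24hr exposure, luminescence endpoint.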

[6] = molecular target: Estrogen receptor beta (Homo sapiens) (UniProt Q92731); test: qHTS assay to identify small molecule antagonists of the estrogen receptor beta (ER-beta) signaling pathway (AID 1259378; active means well fitted inhibition curve with a large enough effect in the signal ratio in the repeat runs, not every such curve was filed as active; the % refers to the signal ratio; further: potency means the concentration at half of the fitted maximal effect)
Summary of the method: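 ER-beta-UAS-bla HEK293T cells in 2% charcoal-stripped FBS medium treated with compound plus 1nM final 17-beta-estradiol for 16 hr at 37C. Beta-lactamase reporter read by FRET substrate fluorescence after 2 hours at room temperature.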

[7] = qHTS assay to identify small molecule agonists of the androgen receptor (AR) signaling pathway in the presence of an antagonist - cell viability counter screen (AID 1259379); further: nearly all actives have a fitted effect of over 25% in size; further: potency means the concentration at half of the fitted maximal effect
Summary of the method: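 Counter screen for cell viability run in parallel with the AR agonist-mode luciferase assay. MDA-kb2 cells were co-treated with nilutamide (3.0uM final) and compounds, then incubated 16 hr at 37C, and CellTiter-Fluor fluorescence was measured.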

[8] = qHTS assay to identify small molecule agonists of the estrogen receptor beta (ER-beta) signaling pathway - cell viability counter screen (AID 1259380); further: nearly all actives have a fitted effect of over 30% in size; further: potency means the concentration at half of the fitted maximal effect
Summary of the method: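 In this qHTS counter screen, HEK293T cells carrying an ER-beta/UAS beta-lactamase reporter, grown in 2% charcoal-stripped FBS, received compound for 16 hr; ATP-based CellTiter-Glo luminescence was then read after 30 min at room temperature.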

[9] = molecular target: Androgen receptor (Homo sapiens) (UniProt P10275); test: qHTS assay to identify small molecule agonists of the androgen receptor (AR) signaling pathway in the presence of an antagonist (AID 1259381; calls by dose curve; further: nearly all actives have a fitted effect of over 15% in size)
Summary of the method: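 AR antagonist background: nilutamide 3.0uM final. Cell line: MDA-kb2, MMTV-driven luciferase, responsive to both AR and GR. Exposure 16hr, 37C, no CO2; ONE-Glo luminescence.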

[10] = qHTS assay to identify small molecule antagonists of the estrogen receptor beta (ER-beta) signaling pathway - cell viability counter screen (AID 1259382); further: nearly all actives have a fitted effect of over 55% in size; further: potency means the concentration at half of the fitted maximal effect
Summary of the method: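 HEK293T ER-beta-UAS-bla, 2% charcoal-stripped FBS; compounds + 1nM E2 16 hr 37C; CellTiter-Glo luminescence, 30 min RT.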

[11] = qHTS assay to identify small molecule antagonists of the sonic hedgehog signaling (Shh) pathway - cell viability counter screen (AID 1259367); further: nearly all actives have a fitted effect of over 55% in size; further: potency means the concentration at half of the fitted maximal effect
Summary of the method: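 Tox21 library chemicals were tested on a Gli1-Luc NIH/3T3 clone (2,000 cells/well) stimulated by conditioned medium; viability was quantified as fluorescence from CellTiter-Fluor reagent added at 23 hr.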

[12] = molecular target: Estrogen receptor beta (Homo sapiens) (UniProt Q92731); test: qHTS assay to identify small molecule agonists of the estrogen receptor beta (ER-beta) signaling pathway (AID 1259377; active means well fitted activation curve with a large enough effect in the signal ratio in the repeat runs, not every such curve was filed as active; the % refers to the signal ratio)
Summary of the method: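 ER-beta-UAS-bla HEK293T cells in medium with 2% charcoal-stripped FBS were exposed to compounds for 16 h at 37C. Beta-lactamase reporter activity was read as fluorescence after 2 h with LiveBLAzer B/G FRET substrate at room temperature.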

[13] = qHTS assay to identify small molecule agonists or antagonists of the thyroid stimulating hormone receptor (TSHR) signaling pathway - wild type cell line counter screen (AID 1259384; calls by dose curve)
Summary of the method: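 Wild-type Hek293 cells, 800/well, 18 h at 37C, then compound with Ro20-1724 for 30 min RT. cAMP by HTRF (cAMP-d2/anti-cAMP cryptate), 1 h RT, fluorescence read. 15 concentrations, triplicates.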

[14] = qHTS assay to identify small molecule phospholipidosis (PLD) inducers (AID 1259344; active means well fitted curve in the direction sought with a large enough effect; an effect the other way counts as inactive or inconclusive)
Summary of the method: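 Image-based: LipidTOX Red pit count/intensity per well and per cell; HepG2, 24 h compound at 37 C, PFA fixation, Hoechst counterstain.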

[15] = qHTS assay to identify small molecule agonists of the sonic hedgehog signaling (Shh) pathway - cell viability counter screen (AID 1259366); further: nearly all actives have a fitted effect of over 50% in size; further: potency means the concentration at half of the fitted maximal effect
Summary of the method: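 NIH/3T3-derived Gli1-Luc reporter cells, 2,000 per well, received compound after 4 h and were treated about 23 h at 37C. Viability measured in the same wells by CellTiter-Fluor fluorescence after 1 h.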

[16] = molecular target: Estrogen receptor (Homo sapiens) (UniProt P03372); test: qHTS assay to identify small molecule antagonists of the estrogen receptor alpha (ER-alpha) signaling pathway using the BG1 cell line in the presence of 0.1 nM 17-beta-estradiol (AID 1259244); further: nearly all actives have a fitted effect of over 50% in size; further: potency means the concentration at half of the fitted maximal effect
Summary of the method: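 Seeding of stripped-serum-adapted VM7Luc4E2 cells, 24 h attachment, compound transfer, then 0.1 nM final 17beta-estradiol; after 22 h incubation, ONE-Glo reagent and luminescence reading.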

[17] = molecular target: Estrogen receptor (Homo sapiens) (UniProt P03372); test: qHTS assay to identify small molecule agonists of the estrogen receptor alpha (ER-alpha) signaling pathway in the presence of an antagonist (AID 1259383; calls by dose curve; further: top concentration of the series differs between compounds; nearly all actives have a fitted effect of over 15% in size)
Summary of the method: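 ER-alpha agonism measured under antagonist challenge: 10.0nM ICI-182,780 (final) plus compound, 15 concentrations, 22hr, VM7Luc4E2 ERE-luciferase cells. Read by luminescence.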

[18] = molecular target: Thyrotropin receptor (Homo sapiens) (UniProt P16473); test: qHTS assay to identify small molecule antagonists of the thyroid stimulating hormone receptor (TSHR) signaling pathway (AID 1259385; calls by dose curve; further: nearly all actives have a fitted effect of over 20% in size; further: potency means the concentration at half of the fitted maximal effect)
Summary of the method: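 TSHR-HEK293 cells (800/well) plated 18 h, then compounds with Ro20-1724 and TSH at 1.5 ng/mL final, 30 min at room temperature. cAMP quantified by HTRF (cAMP-d2/anti-cAMP-cryptate, 1 h); 15 concentrations in triplicate.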

[19] = qHTS assay to identify small molecule antagonists of the androgen receptor (AR) signaling pathway using the MDA cell line in the presence of 0.5 nM R1881 - cell viability counter screen (AID 1259242); further: nearly all actives have a fitted effect of over 45% in size; further: potency means the concentration at half of the fitted maximal effect
Summary of the method: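 Human breast carcinoma MDA-kb2 cells, cultured without CO2, receive compounds alongside 0.5 nM (final) R1881 agonist. After 16 hr at 37C, viability is taken as live-cell protease signal.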

[20] = molecular target: Androgen receptor (Homo sapiens) (UniProt P10275); test: qHTS assay to identify small molecule antagonists of the androgen receptor (AR) signaling pathway using the MDA cell line in the presence of 0.5 nM R1881 (AID 1259243); further: nearly all actives have a fitted effect of over 50% in size
Summary of the method: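 Cells: MDA-kb2 (MMTV-luc). Stimulus: 0.5 nM R1881. Time: 16 hr, 37C, no CO2. Detection: ONE-Glo luminescence after 30 min at RT.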

Sequence of Androgen receptor (Homo sapiens) (P10275 whole entry, looked up): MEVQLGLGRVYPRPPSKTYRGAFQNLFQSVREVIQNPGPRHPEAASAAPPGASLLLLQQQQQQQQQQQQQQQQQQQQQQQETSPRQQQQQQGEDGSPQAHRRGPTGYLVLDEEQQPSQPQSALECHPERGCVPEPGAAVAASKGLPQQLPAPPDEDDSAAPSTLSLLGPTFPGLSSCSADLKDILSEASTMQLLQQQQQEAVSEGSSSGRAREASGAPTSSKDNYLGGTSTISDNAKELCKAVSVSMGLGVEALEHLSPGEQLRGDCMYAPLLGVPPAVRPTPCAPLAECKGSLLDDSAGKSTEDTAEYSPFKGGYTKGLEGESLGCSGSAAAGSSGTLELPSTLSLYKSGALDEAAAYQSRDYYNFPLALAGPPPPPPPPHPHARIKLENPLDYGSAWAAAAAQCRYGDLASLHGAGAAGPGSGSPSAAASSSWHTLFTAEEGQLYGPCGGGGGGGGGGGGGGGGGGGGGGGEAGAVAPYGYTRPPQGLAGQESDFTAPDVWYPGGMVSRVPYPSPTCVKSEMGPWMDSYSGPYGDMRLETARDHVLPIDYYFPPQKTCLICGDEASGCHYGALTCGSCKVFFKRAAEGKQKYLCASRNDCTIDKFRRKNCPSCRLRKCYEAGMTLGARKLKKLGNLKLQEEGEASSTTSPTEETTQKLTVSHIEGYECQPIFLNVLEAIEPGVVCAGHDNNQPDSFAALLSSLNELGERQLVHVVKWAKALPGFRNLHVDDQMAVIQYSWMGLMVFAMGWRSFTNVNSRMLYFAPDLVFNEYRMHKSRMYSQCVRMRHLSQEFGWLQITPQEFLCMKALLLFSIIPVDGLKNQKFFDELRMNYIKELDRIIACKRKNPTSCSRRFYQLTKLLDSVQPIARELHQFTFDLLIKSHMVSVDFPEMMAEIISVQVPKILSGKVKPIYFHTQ
Sequence of Estrogen receptor (Homo sapiens) (P03372 whole entry, looked up): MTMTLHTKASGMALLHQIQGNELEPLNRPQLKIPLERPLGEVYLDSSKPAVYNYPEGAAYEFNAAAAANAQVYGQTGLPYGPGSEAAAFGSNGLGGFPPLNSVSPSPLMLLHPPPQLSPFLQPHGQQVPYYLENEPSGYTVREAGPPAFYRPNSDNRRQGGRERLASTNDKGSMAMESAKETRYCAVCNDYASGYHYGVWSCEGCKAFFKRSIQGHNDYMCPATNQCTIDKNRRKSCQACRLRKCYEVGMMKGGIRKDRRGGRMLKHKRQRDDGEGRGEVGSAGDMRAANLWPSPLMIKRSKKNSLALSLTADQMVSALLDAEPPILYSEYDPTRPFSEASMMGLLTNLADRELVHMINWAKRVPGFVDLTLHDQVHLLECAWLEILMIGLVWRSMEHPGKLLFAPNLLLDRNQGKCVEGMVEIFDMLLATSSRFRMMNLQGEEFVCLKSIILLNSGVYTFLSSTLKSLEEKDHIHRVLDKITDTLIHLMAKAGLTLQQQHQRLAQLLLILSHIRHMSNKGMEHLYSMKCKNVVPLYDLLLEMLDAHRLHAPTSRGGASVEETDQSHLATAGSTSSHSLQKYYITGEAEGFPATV
Sequence of Estrogen receptor beta (Homo sapiens) (Q92731 whole entry, looked up): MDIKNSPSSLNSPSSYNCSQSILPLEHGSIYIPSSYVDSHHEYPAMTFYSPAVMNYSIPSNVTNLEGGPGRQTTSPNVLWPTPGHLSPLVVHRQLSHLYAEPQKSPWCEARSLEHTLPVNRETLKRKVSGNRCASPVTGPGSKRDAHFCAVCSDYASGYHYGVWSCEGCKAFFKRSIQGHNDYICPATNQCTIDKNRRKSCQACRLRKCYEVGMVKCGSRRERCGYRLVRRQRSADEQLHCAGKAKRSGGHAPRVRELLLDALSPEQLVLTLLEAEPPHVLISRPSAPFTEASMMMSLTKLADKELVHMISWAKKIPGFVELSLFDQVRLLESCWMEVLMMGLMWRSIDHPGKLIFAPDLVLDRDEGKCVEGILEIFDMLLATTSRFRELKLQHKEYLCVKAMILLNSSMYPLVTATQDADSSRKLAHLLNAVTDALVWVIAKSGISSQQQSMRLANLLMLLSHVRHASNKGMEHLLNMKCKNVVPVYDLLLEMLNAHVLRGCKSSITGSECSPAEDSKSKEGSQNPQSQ
Sequence of Thyrotropin receptor (Homo sapiens) (P16473 whole entry, looked up): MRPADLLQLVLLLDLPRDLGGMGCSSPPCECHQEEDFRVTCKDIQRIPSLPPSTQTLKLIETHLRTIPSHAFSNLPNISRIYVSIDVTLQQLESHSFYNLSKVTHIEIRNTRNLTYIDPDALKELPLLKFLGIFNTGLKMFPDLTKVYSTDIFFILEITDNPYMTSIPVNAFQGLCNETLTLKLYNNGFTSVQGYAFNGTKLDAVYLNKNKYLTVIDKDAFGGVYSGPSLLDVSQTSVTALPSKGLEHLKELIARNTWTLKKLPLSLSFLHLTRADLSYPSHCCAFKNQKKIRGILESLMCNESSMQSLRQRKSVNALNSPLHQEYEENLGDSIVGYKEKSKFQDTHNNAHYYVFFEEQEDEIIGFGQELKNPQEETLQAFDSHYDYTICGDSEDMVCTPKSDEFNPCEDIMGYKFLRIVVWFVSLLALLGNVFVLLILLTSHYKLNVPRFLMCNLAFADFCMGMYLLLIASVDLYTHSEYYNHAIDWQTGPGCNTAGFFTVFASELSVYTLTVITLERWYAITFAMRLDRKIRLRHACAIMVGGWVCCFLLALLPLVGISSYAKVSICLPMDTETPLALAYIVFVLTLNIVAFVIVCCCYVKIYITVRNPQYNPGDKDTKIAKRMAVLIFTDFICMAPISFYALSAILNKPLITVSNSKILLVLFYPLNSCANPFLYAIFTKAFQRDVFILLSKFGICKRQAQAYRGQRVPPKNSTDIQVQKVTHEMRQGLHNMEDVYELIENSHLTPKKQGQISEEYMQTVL

SMILES | Potency [1] | Potency [2] | Potency [3] | Potency [4] | Potency [5] | Potency [6] | Potency [7] | Potency [8] | Potency [9] | Potency [10] | Potency [11] | Potency [12] | outcome [13] | Potency [14] | Potency [15] | Potency [16] | Potency [17] | Potency [18] | Potency [19] | Potency [20]
CCCCCCCC/C=C/CCCCCCCC1=NCCN1CCO | inactive | inactive | inactive | inactive | 54.5 µM (active) | 54.5 µM (active) | 61.1 µM (active) | 27.3 µM (active) | inactive | 54.5 µM (active) | – | – | – | – | – | – | – | – | – | –
CCc1cc(SCc2sc(-c3ccc(C(F)(F)F)cc3)nc2CN2CCN(c3ccc(OC)cc3)CC2)ccc1OCC(=O)O | inactive | inactive | 24.3 µM (active) | inactive | – | 5.45 µM (active) | 43.3 µM (active) | 4.33 µM (active) | – | – | inactive | inactive | inactive | – | – | – | – | – | – | –
COc1cc(/C=C/C(=O)O[C@H]2CC[C@]34C[C@]35CC[C@]3(C)[C@@H]([C@H](C)CCC=C(C)C)CC[C@@]3(C)[C@@H]5CC[C@H]4C2(C)C)ccc1O | inactive | inactive | inactive | inactive | inactive | – | inactive | inactive | – | inactive | inactive | – | – | inactive | inactive | – | – | – | – | –
O=c1[nH]sc2ccccc12 | 61.1 µM (active) | – | inactive | inactive | 0.969 µM (active) | – | – | 19.3 µM (active) | – | 27.3 µM (active) | 17.2 µM (active) | inactive | inactive | – | 13.7 µM (active) | 54.5 µM (active) | inactive | 68.6 µM (active) | – | –
CNCc1cc(F)ccc1Oc1ccc(Cl)c(Cl)c1 | inactive | inactive | inactive | inactive | 12.2 µM (active) | – | 54.5 µM (active) | 27.3 µM (active) | – | – | – | inactive | inactive | – | – | 54.5 µM (active) | – | inactive | – | –
c1ccc(CSCc2ccccc2)cc1 | inactive | 24.3 µM (active) | inactive | inactive | inactive | – | inactive | inactive | – | inactive | inactive | – | – | – | inactive | – | – | – | – | –
S=c1[nH]c2ccccc2s1 | inactive | – | inactive | – | 21.7 µM (active) | – | inactive | – | – | – | 48.6 µM (active) | inactive | – | inactive | – | – | – | – | – | –
NC(=NCCCCCCN=C(N)/N=C(\N)Nc1ccc(Cl)cc1)/N=C(\N)Nc1ccc(Cl)cc1 | inactive | inactive | 44.1 µM (active) and 60.8 µM (active) and inactive | inactive | 21.5 µM (active) and 27.2 µM (active) and 19.2 µM (active) | – | 62.2 µM (active) and 60.8 µM (active) and inactive | – | – | 60.6 µM (active) and 48.3 µM (active) and 44.1 µM (active) | 60.6 µM (active) and 43 µM (active) and inactive | – | inactive | inactive | 48.1 µM (active) and 24.8 µM (active) and 54.2 µM (active) | – | – | inactive | – | –
CCCCN1CCCC[C@H]1C(=O)Nc1c(C)cccc1C | – | inactive | inactive | inactive | inactive | – | inactive | inactive | inactive | inactive | inactive | inactive | inactive | inactive | inactive | inactive | – | inactive | inactive | inactive
CC(C)(C)CC(C)(C)c1ccc(OCCOCC[N+](C)(C)Cc2ccccc2)cc1 | inactive | inactive | inactive | inactive | 4.22 µM (active) | 26.6 µM (active) | 27.3 µM (active) and 21.1 µM (active) | 27.3 µM (active) and 16.8 µM (active) | – | 27.3 µM (active) and 15 µM (active) | 61.1 µM (active) and inactive | inactive | inactive | inactive | 48.5 µM (active) | – | inactive | inactive | – | –
O=C(Oc1cccc2cccnc12)c1ccccc1 | inactive | – | inactive | inactive | inactive | – | inactive | 10.6 µM (active) | – | – | – | inactive | inactive | inactive | – | – | inactive | inactive | – | –
C=C(C)C(=O)OCC(O)COc1ccc(C(C)(C)c2ccc(OCC(O)COC(=O)C(=C)C)cc2)cc1 (stereo unspecified) | 27.3 µM (active) | inactive | inactive | inactive | 48.6 µM (active) | – | 30.6 µM (active) | 61.1 µM (active) | – | – | – | – | inactive | – | inactive | 21.7 µM (active) | inactive | – | – | –
COc1ccc(-c2ccc3cc(C(=O)O)ccc3c2)cc1C12CC3CC(CC(C3)C1)C2 | inactive | inactive | inactive | inactive | inactive | – | – | – | – | inactive | inactive | – | inactive | inactive | – | – | inactive | – | – | –
CC(C)n1nc(-c2cc3cc(O)ccc3[nH]2)c2c(N)ncnc21 | – | inactive | inactive | inactive | 1.5 µM (active) | – | – | 0.211 µM (active) | – | – | 0.944 µM (active) | – | inactive | inactive | 0.841 µM (active) | 0.376 µM (active) | inactive | inactive | inactive | –
OCCCCCCCCCCCCBr | – | inactive | inactive | inactive | – | 55.3 µM (active) | inactive | inactive | – | – | inactive | inactive | inactive | – | inactive | – | – | inactive | inactive | –
Oc1ccc(Cl)cc1Sc1cc(Cl)ccc1O | – | inactive | inactive | inactive | 26.6 µM (active) | 18.8 µM (active) | 21.6 µM (active) and 26.6 µM (active) | 48.5 µM (active) and 29.8 µM (active) | – | – | 30.6 µM (active) and inactive | – | – | inactive | – | 30.6 µM (active) and 29.8 µM (active) | inactive | – | 29.8 µM (active) | –
